Data published in PubChem BioAssay (Tox21).
Inconclusive results are not listed. A call without a number means that no potency is given here. The source made the active and inactive calls. Calls follow the shape of the dose curve; as a rule, active = well fitted cell-killing curve with a large enough effect in the repeat runs; inconclusive = weak or mixed curves; inactive = flat fitted curve, though single readings scatter.

Experiment: qHTS assay to identify small molecule antagonists of the estrogen related receptor (ERR) signaling pathway - cell viability counter screen (AID 1224818)
Conditions: ERR reporter cell line viability counter screen; series mostly up to 46.1 µM
Method in brief: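 Cells carrying the ERR pathway reporter were seeded and incubated for 6 hours before compound addition. After a 17.5-hour exposure at 37 C, live-cell protease activity was measured by CellTiter-Fluor fluorescence following 30 minutes of incubation.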
Potency is read from the fitted curve at half-maximal effect.

Structure (SMILES) | Potency
O=c1cc(N2CCOCC2)oc2c(-c3ccccc3)cccc12 | inactive
Cn1cc(C(=O)OCC2CCN(CCNS(C)(=O)=O)CC2)c2ccccc21 | inactive
Nc1ncnc2c1ncn2[C@@H]1O[C@H](CO)C(O)[C@H]1O (stereo partly drawn) | inactive
NC(=O)CNCCC(c1ccccc1)c1ccccc1 | inactive
CC(=O)NCCc1c[nH]c2ccc(O)cc12 | inactive
CCCCC#Cc1nc(NC)c2ncn([C@@H]3O[C@H](CO)[C@@H](O)C3O)c2n1 (stereo partly drawn) | inactive
COc1cccc(OC)c1OCCNCC1CSc2ccccc2O1 (stereo not drawn) | inactive
c1ccc2c(c1)CCC[C@H]2Nc1nc2ccccc2[nH]1 | inactive
COc1cc2c(CCNC(C)=O)c[nH]c2cc1Cl | inactive
NC(Cc1cccc(-c2ccccc2CP(=O)(O)O)c1)C(=O)O (stereo not drawn) | inactive
O=C1NC(c2cccc([N+](=O)[O-])c2)=CCN1c1ccccc1O | inactive
Cn1c(=O)c2[nH]c(C3CCCC3)nc2n(C)c1=O | inactive
CCCn1c(=O)c2[nH]c(-c3ccc(S(=O)(=O)O)cc3)nc2n(CCC)c1=O | inactive
COc1ccccc1N1CCN(CCCNc2c(C)c(=O)n(C)c(=O)n2C)CC1 | inactive
C=CCNc1ncnc2ccc(Br)cc12 | inactive
Cc1nc(N=Nc2ccc(C(=O)O)cc2)c(COP(=O)(O)O)c(C=O)c1O | inactive
CCN(CC)CCCCNc1ncc2cc(-c3c(Cl)cccc3Cl)c(NC(=O)NC(C)(C)C)nc2n1 | 22 µM (active)
C#CCn1c(=O)c2c(ncn2C)n(C)c1=O | inactive
CN1CCc2cc(Cl)c(O)cc2[C@@H](c2ccccc2)C1 | inactive
COc1cc(/C=C(\C#N)C(=O)Nc2nnc(C(F)(F)F)s2)ccc1OCc1ccc(C(F)(F)F)cc1C(F)(F)F | inactive
CCCn1c(=O)c(C)cn2nc(N)nc12 | inactive
O=C(O)/C(=C/c1c(C(=O)O)[nH]c2cc(Cl)cc(Cl)c12)c1ccccc1 | inactive
O=c1cc(-c2ccccc2)[nH]c2nc(Cl)ccc12 | inactive
